Measured values as given in PubChem BioAssay.
Several values for one entry are separate records, joined by “and”; a condition that tells them apart may be missing. Equal entries are not always repeated. Activity calls are given as the source filed them. Unless noted, how the calls were made is not given here.

What was measured:
[1] = P. berghei load reduction in hepatocytes – cell-based, HepG2, luciferase luminescence, HepG2 viability, primary screen (AID 624349; in the data active means parasite load remaining mostly below about 12%, no sharp cut-off; inactive means mostly above about 10%;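 further: 100% = mean of DMSO negative control wells on the same plate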); conditions: P. berghei liver stage in HepG2, luciferase luminescence, concentration not given here; parasite load remaining: stronger effect = lower value; viability: measured here: HepG2 viability without parasites
[2] = signal quenchers or enhancers, Cy5 substrate/SSB – biochemical, NIH Clinical Collection, E. coli SSB, artefact control for HCV NS3 helicase inhibitor project (AID 743268); conditions: Cy5-oligo bound E. coli SSB, fluorescence interference
[3] = tested on: Hepatitis C virus NS3 helicase; assay: blockers of NS3h binding to DNA – biochemical, fluorescence polarization, NIH Clinical Collection, primary screen (AID 743270); conditions: NS3 helicase binding to Cy5-dT15 DNA, stronger effect = higher value, concentration not given here
[4] = target: Single-stranded DNA-binding protein (Escherichia coli (strain K12)) (UniProt P0AGE0); assay: SSB-ssDNA binding inhibitors – biochemical, fluorescence polarization, NIH Clinical Collection, counter-screen for HCV NS3 helicase inhibitor project (AID 743271; in the data active means inhibition above about 28%); conditions: E. coli SSB-DNA binding, stronger effect = higher value, concentration not given here
[5] = compounds distorting NS3 helicase fluorescence signal – biochemical, NIH Clinical Collection, artefact control for HCV NS3 helicase inhibitor project (AID 743272); conditions: fluorescence interference counterscreen, HCV NS3 helicase assay; stronger effect = lower value;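 further: HCV NS3 helicase with a Cy5 labelled single stranded DNA probe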
[6] = tested on: Neuropilin-2 / VEGF-C interaction (human); assay: small molecules blocking Neuropilin-2/VEGF-C interaction – biochemical, microplate binding format, z-score (AID 743281); conditions: microplate NRP2/VEGF-C binding assay; stronger effect = lower value
[7] = Wnt pathway potentiators raising nuclear beta-catenin – imaging, WNT3A-conditioned medium, mouse C2C12, NPC library, primary screen (AID 1117326; in the data active means nuclear beta-catenin stimulation mostly above about 4.2%, no sharp cut-off; inactive means mostly below about 10%); conditions: stronger effect = higher value
[8] = stimulators of insulin release from INS-1E, primary screen, cell-based, 5 mM glucose, NPC library (AID 1117329;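 active means compound raises insulin release from rat beta cells at 5 mM glucose, no numeric limit stated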); conditions: rat INS-1E insulin secretion, at 10 µM, stronger effect = higher value
[9] = growth inhibition of GSK3B-pretreated HCT116 cells – cell-based, CellTiter-Glo, 0.2 to 20 µM (AID 1117336;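 active means compounds lowering colon cancer cell viability after pretreatment blocking the GSK3B kinase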); conditions: HCT116 viability after GSK3B inhibitor, at 20 µM, stronger effect = higher value
[10] = inhibition of endothelial tube formation, primary screen, imaging, VEGF stimulated, CD31 staining, tube area, NPC library (AID 1117340;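 active means compound that reduces growth-factor-driven endothelial tube area in a mixed cell culture, no cutoff stated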); conditions: VEGF-stimulated ADSC/ECFC co-culture, at 10 µM, stronger effect = higher value
[11] = GLP1 release stimulators, primary, NCI-H716, NPC library (AID 1117341;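 active means compound raises GLP1 secretion from the human gut endocrine cells, with no numeric limit stated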); conditions: NCI-H716 cells, at 10 µM, stronger effect = higher value
[12] = HCT116 colon cancer cell growth inhibition, primary screen, CellTiter-Glo luminescence, NPC library (AID 1117342;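 active means compounds that lower survival of HCT116 colon cancer cells in the luminescence readout, no numeric limit stated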); conditions: at 20 µM (top of the series)
[13] = reduced SW480 viability measured with CellTiter-Glo, NPC library, primary (AID 1117343;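 active means compounds that lower viability of the colon cancer cells in the luminescence readout, with no numeric limit stated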); conditions: CellTiter-Glo luminescence; at 20 µM (top of the series)
[14] = NPC library primary testing for decreased DLD-1 cell viability via CellTiter-Glo (AID 1117346;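 active means compounds that lower survival of DLD-1 colon cancer cells in the luminescence readout, no cutoff given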); conditions: DLD-1 viability, CellTiter-Glo luminescence; at 20 µM (top of the series)
[15] = tested on: Hepatitis C virus NS3 helicase; assay: blockers of NS3h binding to ssDNA – biochemical, fluorescence polarization, LOPAC1280 library, primary screen (AID 687035; in the data active means inhibition above about 37%); conditions: Purified HCV NS3 helicase, Cy5-dT15 ssDNA binding fluorescence polarization; stronger effect = higher value; concentration not given here
[16] = compounds altering Cy5-DNA-NS3h complex signal – biochemical, LOPAC1280, artefact control for HCV NS3 helicase inhibitor project (AID 687037); conditions: Cy5-DNA-NS3h complex fluorescence interference counterscreen

CN(C)CCCSc1ccccc1NC(=O)/C=C/c1ccccc1
parasite load remaining [1]: 53.7% (inactive) and 10.2% (inactive) | viability [1]: 56.6% and 65.5% | fluorescence ratio [2]: 0.99 (inactive) | inhibition [3]: 0.4% (inactive) | inhibition [4]: -2.41% (inactive) | fluorescence ratio [5]: 0.97 (inactive) | z-score [6]: -0.209 (inactive) | nuclear beta-catenin stimulation ([7]; at 10 µM): 1.7% (inactive) | nuclear beta-catenin stimulation ([7]; stimulation, at 2 µM): 1.1% | insulin secretion stimulation [8]: 9.9% (inactive) | viability decrease [9]: -78.5% (inactive) | tube area decrease [10]: 23.1% (inactive) | GLP1 secretion stimulation [11]: 3.9% (inactive) | inhibition of viability [12]: 25.5% (inactive) | viability decrease (inhibition) [13]: 5.3% (inactive) | viability decrease (inhibition) [14]: -18% (inactive)

CN1CCC(=C2c3ccccc3CC(=O)c3sccc32)CC1
inhibition [15]: -3% (inactive) | fluorescence ratio (interference) [16]: 1 (inactive) | fluorescence ratio [2]: 0.97 (inactive) | inhibition [3]: -6.33% (inactive) | inhibition [4]: -0.39% (inactive) | fluorescence ratio [5]: 0.93 (inactive) | z-score [6]: -0.206 (inactive) | nuclear beta-catenin stimulation ([7]; at 10 µM): 1.3% (inactive) | nuclear beta-catenin stimulation ([7]; stimulation, at 2 µM): -1.2% | insulin secretion stimulation [8]: 3.05% (inactive) | viability decrease [9]: 10.7% (inactive) | tube area decrease [10]: -3.1% (inactive) | GLP1 secretion stimulation [11]: 5.2% (inactive) | inhibition of viability [12]: 15.7% (inactive) | viability decrease (inhibition) [13]: 38.1% (inactive) | viability decrease (inhibition) [14]: -6.6% (inactive)

CC(C)(C)NC(=O)[C@@H]1CN(Cc2cccnc2)CCN1C[C@@H](O)C[C@@H](Cc1ccccc1)C(=O)N[C@H]1c2ccccc2C[C@H]1O
parasite load remaining [1]: 83.6% (inactive) | viability [1]: 71% | inhibition [3]: -1.19% (inactive) | inhibition [4]: 1.44% (inactive) | fluorescence ratio [5]: 1.02 (inactive) | z-score [6]: 0.687 (inactive) | nuclear beta-catenin stimulation ([7]; at 10 µM): 1.8% (inactive) | nuclear beta-catenin stimulation ([7]; stimulation, at 2 µM): 1.7% | insulin secretion stimulation [8]: 6.7% (inactive) | viability decrease [9]: -0.8% (inactive) | tube area decrease [10]: 7.2% (inactive) | GLP1 secretion stimulation [11]: 4.1% (inactive) | inhibition of viability [12]: 10% (inactive) | viability decrease (inhibition) [13]: -7.5% (inactive) | viability decrease (inhibition) [14]: -9.3% (inactive)

O=C1CCc2ccc(OCCCCN3CCN(c4cccc(Cl)c4Cl)CC3)cc2N1
parasite load remaining [1]: 37.5% (inactive) and 20.9% (inactive) and 45.9% (inactive) | viability [1]: 98.8% and 60.3% and 100% | fluorescence ratio [2]: 1 (inactive) | inhibition [3]: 1.98% (inactive) | inhibition [4]: 4.52% (inactive) | fluorescence ratio [5]: 1.02 (inactive) | z-score [6]: 1.76 (inactive) | nuclear beta-catenin stimulation ([7]; at 10 µM): 2.8% (inactive) | nuclear beta-catenin stimulation ([7]; stimulation, at 2 µM): 0.4% | insulin secretion stimulation [8]: 3.7% (inactive) | viability decrease [9]: 95% (active) | tube area decrease [10]: 3.8% (inactive) | GLP1 secretion stimulation [11]: 10.2% (inactive) | inhibition of viability [12]: 99.4% (active) | viability decrease (inhibition) [13]: 112% (active) | viability decrease (inhibition) [14]: 89.5% (active)

COc1cc2nc(N3CCN(C(=O)C4COc5ccccc5O4)CC3)nc(N)c2cc1OC (centres undefined)
inhibition [15]: -4% (inactive) | fluorescence ratio (interference) [16]: 1 (inactive) | fluorescence ratio [2]: 1.06 (inactive) | inhibition [3]: -1.36% (inactive) | inhibition [4]: -2% (inactive) | fluorescence ratio [5]: 0.9 (inactive) | nuclear beta-catenin stimulation ([7]; at 10 µM): 38% (inactive) | nuclear beta-catenin stimulation ([7]; stimulation, at 2 µM): 2.3% | insulin secretion stimulation [8]: -0.7% (inactive) | viability decrease [9]: 100% (active) | tube area decrease [10]: 85.3% (active) | GLP1 secretion stimulation [11]: 25.7% (active) | inhibition of viability [12]: 101% (active) | viability decrease (inhibition) [13]: 142% (active) | viability decrease (inhibition) [14]: 103% (active)

COc1ccc(CC2c3cc(OC)c(OC)cc3CC[N+]2(C)CCC(=O)OCCCCCOC(=O)CC[N+]2(C)CCc3cc(OC)c(OC)cc3C2Cc2ccc(OC)c(OC)c2)cc1OC (centres undefined)
fluorescence ratio [2]: 1.03 (inactive) | inhibition [3]: -1.09% (inactive) | inhibition [4]: 1.97% (inactive) | fluorescence ratio [5]: 1.02 (inactive) | outcome [6]: inactive | nuclear beta-catenin stimulation ([7]; at 10 µM): 21.5% (inactive) | nuclear beta-catenin stimulation ([7]; stimulation, at 2 µM): 0.3% | insulin secretion stimulation [8]: 13.1% (inactive) | viability decrease [9]: 65.7% (active) | tube area decrease [10]: 44.4% (active) | GLP1 secretion stimulation [11]: -3% (inactive) | inhibition of viability [12]: 6.9% (inactive) | viability decrease (inhibition) [13]: 81.7% (active) | viability decrease (inhibition) [14]: 51.9% (active)

CN1CCC(=C2c3ccccc3C=Cc3ccccc32)CC1
inhibition [15]: -1% (inactive) | fluorescence ratio (interference) [16]: 1 (inactive) | fluorescence ratio [2]: 0.97 (inactive) | inhibition [3]: -2.84% (inactive) | inhibition [4]: -0.39% (inactive) | fluorescence ratio [5]: 0.96 (inactive) | z-score [6]: -0.162 (inactive) | nuclear beta-catenin stimulation ([7]; at 10 µM): 3.3% (inactive) | nuclear beta-catenin stimulation ([7]; stimulation, at 2 µM): 1.3% | insulin secretion stimulation [8]: 0.2% (inactive) | viability decrease [9]: 48.8% (inactive) | tube area decrease [10]: 43.3% (active) | GLP1 secretion stimulation [11]: 11.9% (inactive) | inhibition of viability [12]: 39% (inactive) | viability decrease (inhibition) [13]: 100% (active) | viability decrease (inhibition) [14]: 31.8% (inactive)

C[C@]12C[C@H](O)[C@H]3[C@@H](CCC4=CC(=O)CC[C@@]43C)[C@@H]1CC[C@@H]2C(=O)CO
inhibition [15]: 0% (inactive) | fluorescence ratio (interference) [16]: 1 (inactive) | fluorescence ratio [2]: 1.01 (inactive) | inhibition [3]: -1.97% (inactive) | inhibition [4]: 1.97% (inactive) | fluorescence ratio [5]: 0.99 (inactive) | nuclear beta-catenin stimulation ([7]; at 10 µM): 0% (inactive) | nuclear beta-catenin stimulation ([7]; stimulation, at 2 µM): -1.4% | insulin secretion stimulation [8]: 1.6% (inactive) | viability decrease [9]: -24.9% (inactive) | tube area decrease [10]: 9.5% (inactive) | GLP1 secretion stimulation [11]: 0.3% (inactive) | inhibition of viability [12]: -2.93% (inactive) | viability decrease (inhibition) [13]: 37.4% (inactive) | viability decrease (inhibition) [14]: 8.6% (inactive)

CN(CCOc1ccc(NS(C)(=O)=O)cc1)CCc1ccc(NS(C)(=O)=O)cc1
parasite load remaining [1]: 94% (inactive) and 61.2% (inactive) | viability [1]: 70% and 214% | z-score [6]: -1.11 (inactive) | nuclear beta-catenin stimulation ([7]; at 10 µM): -0.7% (inactive) | nuclear beta-catenin stimulation ([7]; stimulation, at 2 µM): 1.6% | insulin secretion stimulation [8]: 1.25% (inactive) | viability decrease [9]: 12.3% (inactive) | tube area decrease [10]: 3.3% (active) | GLP1 secretion stimulation [11]: 0.3% (inactive) | inhibition of viability [12]: 11.9% (inactive) | viability decrease (inhibition) [13]: 13% (inactive) | viability decrease (inhibition) [14]: -6.9% (inactive)

Cc1[nH]cnc1CN1CCc2c(c3ccccc3n2C)C1=O
parasite load remaining [1]: 109% (inactive) | viability [1]: 87.6% | fluorescence ratio [2]: 0.99 (inactive) | inhibition [3]: -8.32% (inactive) | inhibition [4]: -4.72% (inactive) | fluorescence ratio [5]: 0.96 (inactive) | z-score [6]: 0.471 (inactive) | nuclear beta-catenin stimulation ([7]; at 10 µM): 1.1% (inactive) | nuclear beta-catenin stimulation ([7]; stimulation, at 2 µM): 1.4% | insulin secretion stimulation [8]: 0.5% (inactive) | viability decrease [9]: 10.2% (inactive) | tube area decrease [10]: 19.5% (inactive) | GLP1 secretion stimulation [11]: 5.1% (inactive) | inhibition of viability [12]: -1.8% (inactive) | viability decrease (inhibition) [13]: 42.2% (inactive) | viability decrease (inhibition) [14]: 23.8% (inactive)

COCCCC/C(=N\OCCN)c1ccc(C(F)(F)F)cc1
parasite load remaining [1]: 94.5% (inactive) | viability [1]: 63.8% | outcome [6]: inactive | nuclear beta-catenin stimulation ([7]; at 10 µM): 0.8% (inactive) | nuclear beta-catenin stimulation ([7]; stimulation, at 2 µM): 0.4% | insulin secretion stimulation [8]: 1.6% (inactive) | viability decrease [9]: -112% (inactive) | tube area decrease [10]: -2.4% (inactive) | GLP1 secretion stimulation [11]: -1.9% (inactive) | inhibition of viability [12]: 37.3% (inactive) | viability decrease (inhibition) [13]: 15.4% (inactive) | viability decrease (inhibition) [14]: 23.5% (inactive)

Cc1cnc(NC(=O)C2=C(O)c3ccccc3S(=O)(=O)N2C)s1
inhibition [15]: -4% (inactive) | fluorescence ratio (interference) [16]: 1 (inactive) | nuclear beta-catenin stimulation ([7]; at 10 µM): 2% (inactive) | nuclear beta-catenin stimulation ([7]; stimulation, at 2 µM): -0.5% | insulin secretion stimulation [8]: -1% (inactive) | viability decrease [9]: -14.6% (inactive) | tube area decrease [10]: -8.1% (inactive) | GLP1 secretion stimulation [11]: -2.4% (inactive) | inhibition of viability [12]: 19.1% (inactive) | viability decrease (inhibition) [13]: 23.9% (inactive) | viability decrease (inhibition) [14]: 4.7% (active)
